Source: PubChem BioAssay AID651800 (The Scripps Research Institute Molecular Screening Center, 2012)
Hit rate of the full screen: of about 360,000 compounds, about 1,300 (0.36%) were called active. The sample holds actives, similar compounds and a random draw of the others, so the mix is not that of the screen. A number with no mark means an inactive call. Rule as the data show it: active = inhibition above about 19%; inactive = the rest.

test system: T-cell receptor (TCR); assay: inhibitors of human TCR-CD3 interaction, primary screen, biochemical, fluorescence, TAMRA-labeled TCR probe (AID 651800); conditions: at 9.4 µM, active compounds read high;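 also: recombinant mutant TCR 2C K166C tagged with TAMRA read by polarization; 0% = receptor in buffer alone and 100% = receptor with positive control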

| SMILES | inhibition |
| --- | --- |
| CN1CCN(/N=C/c2ccc(C#N)cc2)CC1 | 51.9% (active) |
| COC(=O)C1=C(C(=O)OC)C2C=C(C(C)C)C1C(=O)C2(C)O (centres undefined) | -5.88% |
| Cc1cc(NCCc2c[nH]c3ccccc23)ccc1Oc1cccnc1 | -1.7% |
| CC(NC(=O)c1ccccc1F)c1cccc2ccccc12 (centres undefined) | -0.21% |
| Cc1ccc(C)c(CN2CCC(CNC(=O)C3CCCN(c4ncnc5c4nc4n5CCCCC4)C3)CC2)c1 (centres undefined) | -2.34% |
| CCCC1OC23CCCCC2C(C#N)(C#N)C1(C#N)C(=N)O3 (centres undefined) | 24.9% (active) |
| NS(=O)(=O)c1ccc(NC(=O)COC(=O)c2c3c(nc4ccccc24)/C(=C\c2ccc4c(c2)OCO4)CCC3)cc1 | 50.3% (active) |
| COC(=O)c1ccc(CN2C(=O)[C@]3(OCCC=C[C@H]3C)c3c(Br)cccc32)cc1 | -2.86% |
| O=C(Nc1ccccc1)c1cc2ccccc2[nH]1 | -3.23% |
| Cc1ccc(CNC(=O)Cc2cn(C)c3ccccc23)cc1 | 6.02% |
| COc1cccc(NC(=O)N(C)C[C@@H]2OCc3cn(nn3)CCCC(=O)N([C@@H](C)CO)C[C@H]2C)c1 | -4.37% |
| Nc1ccc2nc3c(=O)[nH]c(=S)[nH]c3nc2c1 | 109% (active) |
| O=c1c2ccccc2c(-c2ccccc2)nn1-c1ccccn1 | 26.3% (active) |
| O=S1(=O)c2ccc(Br)cc2-n2nncc2CN1Cc1cccc(Cl)c1 | 3.21% |
| C[C@H]1[C@H](c2ccccc2)Oc2cc(Br)ccc2S(=O)(=O)N1Cc1cccc(F)c1 | 2.14% |
| CCCCCCCCN1C(=O)[C@@H](CC(=O)NCCCC)C[C@@]2(C(=O)OC)C1=C[C@H](C(C)(C)C)O[C@@H]2C | 4.32% |
| COC(=O)Nc1nc2ccc(C(=O)C3CC3)cc2[nH]1 | 2.68% |
| COc1ccc(CCNC(=O)Nc2ccc3c(c2)c(=O)n(C)n3C)cc1OC | -9.13% |
| Cc1cc2nc3c(=O)[nH]c(=O)nc-3n(C[C@H](O)[C@H](O)[C@H](O)CO)c2cc1C | 19.9% (active) |
| COc1ccc(C(=O)NNc2cc(C)nc(NNC(=O)c3ccc(OC)cc3)n2)cc1 | 19.4% (active) |
| COc1ccccc1C(=O)N1O[C@]23C=C[C@]14C[C@@H](O)CC[C@]4(C)C2CC[C@]1(C)[C@@H]([C@H](C)/C=C/[C@H](C)C(C)C)CC[C@H]13 (some centres undefined) | -1.2% |

| SMILES | inhibition |
| --- | --- |
| Cc1[nH]c2ccccc2c1CC(=O)Nc1ccc(Nc2cccnc2)c(-c2cccc(Cl)c2)c1 | 7.27% |
| CC(=O)N(C)c1ccc(NC(=O)Nc2cccc3ccccc23)cc1 | -3.94% |
| CC(=O)N1c2ccccc2N(Cc2ccc([N+](=O)[O-])cc2)C(=O)C1(C)C | -3% |
| OC(c1ccccc1)(c1ccccc1)C1CCN(CCCOc2ccc(-c3ccsc3)cc2)CC1 | 2.16% |
| CN(C)c1ccc(/C=N/NC(=O)C(O)c2ccc(Br)cc2)cc1 (centres undefined) | 4.89% |
| Nc1[nH]c(C(=O)c2ccc(Br)cc2)c(-c2ccc3c(c2)OCO3)c1C(=O)NCCc1c[nH]c2ccccc12 | -5.65% |
| Cc1cc2c(nc1C)CCCN2C | -1.06% |
| Cc1cc2ccccc2n1CCNC(=O)COc1ccc2ccccc2c1 | 60.3% (active) |
| CCOC(=O)c1c(N)c(C#N)nn1-c1ccccc1C(=O)OC | -3.5% |
| COc1ccccc1CCC(=O)NNC(=O)c1ccncc1 | 1.16% |
| COC(=O)C(C(=O)OC)c1ccccc1NS(=O)(=O)c1cccc2ccccc12 | 6.59% |
| CN(C)CCNC(=O)Cc1ccc([N+](=O)[O-])cc1 | 6.84% |
| Cc1ccccc1C(=O)N[C@H](C(=O)N1CCC[C@H]1C(=O)NCc1ccccc1)C(C)C | 2.94% |
| CCCCOCC1CN(CCCC)S(=O)(=O)c2c(Oc3ccc(F)cc3)cccc2O1 (centres undefined) | 0.77% |
| O=C1CCCCC1C(=O)c1ccccc1 (centres undefined) | -0.19% |
| C=CCN=C1NC(c2ccccc2)C(C(=O)OC)=C(C)N1Cc1ccc(C(F)(F)F)cc1 (centres undefined) | -2.66% |
| O=C(NCC1CCCO1)C(C(=O)c1ccccc1)n1cc(Cl)ccc1=O (centres undefined) | 4.24% |
| CCCCCCCCN1C(=O)[C@@H](CC(=O)NCc2ccccc2)C[C@@]2(C(=O)OC)C1=C[C@H](C(C)(C)C)O[C@@H]2C | -4.58% |
| O=C(C(=O)N1CCC(CNS(=O)(=O)Cc2ccccc2)CC1)c1cc2ccccc2o1 | -2.01% |
| COc1ccc(C(=O)NCC[N+](C)(C)C)cc1 | -6.67% |
| Cc1cc(Br)cn2c(Cc3ccccc3C(F)(F)F)c(-c3ccc(C#N)cc3)nc12 | 4.41% |

| SMILES | inhibition |
| --- | --- |
| COc1ccccc1N(CC(=O)N1CCCCC1)S(=O)(=O)c1ccccc1 | 3.6% |
| O=C(NCc1ccccc1)[C@H]1CCCN1C(=O)[C@H]1CCCN1C(=O)N1CCOCC1 | 4.79% |
| COC(=O)[C@]12C[C@H](CC(=O)NCc3cccc(C(F)(F)F)c3)C(=O)N(Cc3ccc4c(c3)OCO4)C1=C[C@H](COCc1ccccc1)O[C@@H]2C | 0.9% |
| Cc1noc(C)c1NC(=O)Nc1ccc2c(c1)C(=O)N([C@H](C)CO)C[C@H](C)[C@H](CN(C)Cc1ccncc1)OCCCC[C@@H](C)O2 | 7.13% |
| CSc1ccc(/C=N/N2CCN(Cc3ccccc3Cl)CC2)cc1 | -2.6% |
| COc1ccc(SSc2ccc(OC)cc2C(=O)O)c(C(=O)O)c1 | 5.64% |
| COC(=O)C1=C(C)N(Cc2cccc(C(F)(F)F)c2)C(=NCc2cccc(C(F)(F)F)c2)NC1c1ccccc1C(F)(F)F (centres undefined) | 7% |
| O=C(NCC(O)c1nc2ccccc2[nH]1)c1ccc(Br)cc1 (centres undefined) | 4.63% |
| COc1ccc(C2(CNC(=O)Cc3ccc(OC)c(OC)c3)CCCC2)cc1 | 8.2% |
| CCOC(=O)C1CSCCS(=O)(=O)N1Cc1ccc(Cl)cc1 (centres undefined) | -6.78% |
| Cc1ccc(C(=O)N/C(=C\c2cccs2)C(=O)NCCc2ccccn2)cc1C | 2.48% |
| COC(=O)c1c(-c2ccc(OC)cc2)c2c(c3c4ccccc4n(S(=O)(=O)c4ccc(C)cc4)c13)C(=O)N(C)C2 | 0.77% |
| O=C(Nc1ccccc1)c1ccccc1Br | -6.01% |
| CCOc1ccc(-n2c(O)c(/C=N/Nc3nnc(C)c(=O)[nH]3)c3ccccc3c2=O)cc1 | 43.9% (active) |
| COCCNC(=O)COc1ccc(N(C)S(=O)(=O)c2ccc3ccccc3c2)cc1 | -0.41% |
| CCN(C(=O)Nc1cccc2ccccc12)c1ccccc1 | 66.9% (active) |
| CC1CCN(C(=O)c2ncn3c2C(=O)N[C@@H](C)C3)CC1 | 3.49% |
| O=S1(=O)c2c(cccc2N2CCCC2)O[C@H](COCc2ccccc2)CN1C1CC1 | 19.3% (active) |
| CC(Sc1nnc2c(n1)C1CCC2(C)C1(C)C)C(=O)Nc1ccccc1 (centres undefined) | 1.84% |
| COc1cc(C(=O)NCC2(c3ccccc3)CCCC2)ccc1OC(C)C | 35.4% (active) |
| O=C(CN1CCN(c2ccc(O)cc2)CC1)NC1CCCc2ccccc21 (centres undefined) | -3.37% |

| SMILES | inhibition |
| --- | --- |
| COC(=O)c1cc2c(c3c4ccccc4n(S(=O)(=O)c4cccc(C)c4)c13)C(=O)N(Cc1ccccc1)C2 | -0.99% |
| C=CCn1c(=O)c(C(=O)Nc2ncccc2O)c(O)c2ccccc21 | 29.1% (active) |
| CC1CCCN(c2cccc3c2S(=O)(=O)N(Cc2ccc(F)cc2)[C@@H](C)[C@H](c2ccccc2)O3)C1 (some centres undefined) | -3.78% |
| O=S1(=O)c2c(cccc2N2CCCCC2)O[C@H](COCc2ccccc2)CN1C1CC1 | 2.48% |
| COc1ccccc1N(CC(=O)N/N=C(\C)c1ccccc1O)S(=O)(=O)c1ccc(C)cc1 | 26.6% (active) |
| COC(=O)[C@H](CC(C)C)NS(=O)(=O)c1c(F)cccc1F | -1.84% |
| COc1ccc(C2=CN(Cc3ccccc3)C(c3ccc(OC)cc3)CC2=O)cc1 (centres undefined) | -0.11% |
| COC(=O)C1=C(C)N(Cc2cccc(C(F)(F)F)c2)C(=NCc2ccccc2)NC1c1ccc(Cl)cc1 (centres undefined) | 7.39% |
| CCOc1ccc(-n2c(SCC(=O)Nc3cc(C(=O)O)ccc3Cl)nc3ccccc3c2=O)cc1 | -2.21% |
| CCn1c(=S)[nH]c2cc(S(=O)(=O)N3CCOCC3)ccc21 | 1.36% |
| CCC(=O)NC(=S)Nc1ccc(NC(=O)c2ccco2)c(Cl)c1 | 27.1% (active) |
| C=CC1=C(C(=O)O)N2C(=O)[C@@H](NC(=O)/C(=N/OCC(=O)O)c3csc(N)n3)[C@H]2SC1 | 25.6% (active) |
| C#CCN([C@@H](C)C(=O)OCC)S(=O)(=O)c1ccc(Br)cc1F | 1.93% |
| CCOc1ccc(N/C(N)=N/c2nc(C)c(C)c(=O)[nH]2)cc1 | 4.59% |
| C[C@@H](NC(=O)OC(C)(C)C)c1nnc(S(=O)(=O)Cc2ccccc2)o1 | 6.57% |
| COC(=O)[C@]12C[C@H](CC(=O)NCCC(C)C)C(=O)N(CCc3ccc(OC)c(OC)c3)C1=C[C@H](C(C)(C)C)O[C@@H]2C | -1.41% |
| Cc1ccc(-c2nn(-c3ccccc3)cc2C(=O)Nc2cccc(S(=O)(=O)N3CCOCC3)c2)cc1 | 2.85% |
| CCCCc1ccc(NC(=O)CN2C(=O)NC(Cc3ccccc3)C2=O)cc1 (centres undefined) | -0.34% |
| CCOc1c(OC)cccc1C(=O)NCC1(c2ccccc2)CCCC1 | -3.45% |
| O=C(c1cc(-c2ccco2)nc2ccccc12)N(Cc1nnc(-c2ccc(Cl)cc2)o1)C1CC1 | -2.45% |
| COc1ccc(S(=O)(=O)Nc2ccc3c(c2)C(=O)N([C@H](C)CO)C[C@H](C)[C@@H](CN(C)C)OCCCC[C@H](C)O3)cc1 | -1.68% |
